Survival data for 54 compounds are collected here from PubChem BioAssay AID463173 (ICCB-Longwood Screening Facility, Harvard Medical School, 2010).

The whole screen tested about 52,000 compounds, of which about 1,700 (3.3%) were called active. The sample holds actives, similar compounds and a random draw of the others, so the mix is not that of the screen. Rule as the data show it: active = survival mostly below about 52% (no sharp cut-off); inactive = mostly above about 56%.

The subject of the experiment is Wild type. The experiment in a line: S. aureus survival, RN4220 and DeltatarO strains – OD600, teichoic acid synthesis inhibitors, primary screen (AID 463173). The following applies: S. aureus RN4220 wild type/DeltatarO growth, OD600, 18 h, stronger effect = lower value, screened at 18.75 µg/mL (by protocol).
Turning to `CS(=O)(=O)N1CCN(C(=O)c2ccccc2)CC1`, the survival was 110% (inactive).
For the compound `Cc1cc(C)n(-c2nc3ccccc3nc2Nc2ccc(N(C)C)cc2)n1`, the survival was 2% (active).
As to `N#Cc1c(-n2ncnc2-c2cccc(Cl)c2)sc2c1CCCCC2`, the survival is 58% (inactive).
To `O=C(CN1c2ccccc2S(=O)(=O)c2ccccc21)Nc1ccccc1Cl` belongs 65% (inactive); to `COc1ccc(OCCCCn2c(-c3ccc(Cl)cc3)nc3ccccc3c2=O)cc1`, 38% (inactive); to `CCOc1ccc(CCNC(=O)Cn2nc(C)c3c(C)n(-c4ccccc4)nc3c2=O)cc1OCC`, 19% (inactive).
To `Cc1cc(Br)ccc1NC(=O)c1cc2c(s1)-c1ccccc1SC2` belongs 78% (inactive); to `COc1ccc(Br)cc1CNC(=O)c1cc(=O)[nH]c2ccc(S(=O)(=O)N3CCCCC3C)cc12` (centres undefined), 105% (inactive); to `CCOC(=O)c1cc(S(=O)(=O)N2CCN(c3ccccc3OC)CC2)[nH]n1`, 124% (inactive).
`CCC(C)NC(=O)Cn1c(=O)n(-c2cc(OC)cc(OC)c2)c(=O)c2ccccc21` (centres undefined): the survival was 94% (inactive).
As to `COc1ccc(Nc2cc(C(=O)NCc3cccs3)c3ccccc3n2)cc1`, the survival is 145% (inactive).
To `Cc1c(C(=O)Nc2ccccc2Br)oc2ccc(S(=O)(=O)N3CCOCC3)cc12` belongs 113% (inactive); to `CCOC(=O)c1cc(-c2ccccc2)n(-c2cccc(C(=O)Nc3cccc(F)c3)c2)c1C`, 131% (inactive); to `O=C(C1CCN(c2ncnc3c2nc2n3CCCCC2)CC1)N1CCN(c2ccccc2F)CC1`, 82% (inactive).
As for `CCN1CCN(c2cc(C)c3cc(NC(=O)c4cc(Cl)ccc4OC)ccc3n2)CC1`, the survival was 2% (active).
With `CC(C)CCOc1ccc(C2N=C(N)Nc3nc4ccccc4n32)cc1` (centres undefined), the survival is -15% (active).
On to `COC(=O)C(C)Sc1nc2c([nH]c3ccccc32)c(=O)n1-c1ccc(OC)cc1` (centres undefined), for which the survival was 75% (inactive).
For `CCOC(=O)c1ccc(NC(=O)CSc2ccc(-c3ccccn3)nn2)cc1`, the survival was 90% (inactive).
To `CCCCOc1ccccc1CC1C(=O)Nc2ccc(Br)cc21` (centres undefined) belongs 3% (active); to `Cc1ccc(CNC(=O)CN2C(=O)COc3ccc(S(=O)(=O)Nc4ccccc4)cc32)cc1`, -6% (active); to `Cc1ccc(Cl)cc1NC(=O)C1CCN(c2nnc(C)c3c(C)n(-c4ccccc4)nc23)CC1`, 71% (inactive).
With `Cc1ccc(C)c(N(C)C(=O)c2cc3c(s2)-c2ccccc2OC3)c1`, the survival is -2% (active).
Take `O=C(c1cc2ccc3cccnc3c2[nH]1)N1CCN(c2cccc(C(F)(F)F)c2)CC1`: the survival was -2% (active).
`Cc1cccc(C(=O)Nc2sc3c(c2C(=O)Nc2ccccc2)CCC3)c1`: the survival was 67% (inactive).
To `COc1ccc(-c2oc3ncn4nc(COc5cccc(C)c5C)nc4c3c2-c2ccc(OC)cc2)cc1` belongs 77% (inactive).
The same measure for `CCOC(=O)Cn1c(=O)n(CC2CCCO2)c2nc(-c3ccc(C(C)C)cc3)nc(C(N)=O)c21` (centres undefined): 1% (active); for `Cc1nn(C)c2c1c(C(F)(F)F)cc(=O)n2CC(=O)N1CCCCC1`: 67% (inactive); for `O=C(Nc1nc2ccccc2n1CCOc1ccccc1Cl)c1ccccc1`: 36% (inactive).
To `Cc1ccc(S(=O)(=O)c2nc(-c3ccco3)oc2SCC(C)C)cc1` belongs 39% (inactive).
As to `O=C(Nc1ccc2c(c1)N(C1CCCC1)C(=O)c1ccccc1S2)c1ccc(F)cc1`, the survival is 87% (inactive).
In the case of `N#Cc1c(-n2ncnc2-c2ccccc2Cl)sc2c1CCCCC2`, the survival is 38% (inactive).
For the compound `O=C(Nc1ccccc1)N1CCN(C(=O)c2nsc3ccccc23)CC1`, the survival was 85% (inactive).
The same measure for `O=C(NC1CC(=O)N(c2ccc(Cl)cc2)C1)c1ccc(S(=O)(=O)N2CCOCC2)cc1` (centres undefined): 91% (inactive).
As for `Cc1ccc(OCCn2c(CNc3ccccc3C)nc3ccccc32)cc1`, the survival is 57% (inactive).
The same measure for `Cc1ccc(C)c(NC(=O)CCc2nc(-c3ccc(C(C)(C)C)cc3)no2)c1`: 109% (inactive).
As for `CCOC(=O)c1c(NC(=O)CN(CC)CC)sc2c1CCC/C2=N\O`, the survival is 112% (inactive).
Consider `CC1CCN(C(=O)c2cc(-c3ccc(Br)cc3)on2)CC1`, for which the survival was 78% (inactive).
For `CC(C)N(C(=O)CN1CCN(Cc2ccccc2)CC1)C(C)C`, the survival was 107% (inactive).
The same measure for `CCc1ccc2oc(-c3cc(NC(=O)c4cccs4)ccc3Cl)nc2c1`: 12% (inactive).
For the compound `O=C(CSc1nc(=O)[nH]c2c1CCCC2)NCc1ccccc1Cl`, the survival is 135% (inactive).
Regarding `O=C(Cn1nc(-c2ccccc2)c2c(c1=O)CCCC2)Nc1ccc(F)c(Cl)c1`, the survival was 44% (inactive).
Regarding `CC1CCN(C(=O)CN(C)S(=O)(=O)c2ccc3ccccc3c2)CC1`, the survival was 115% (inactive).
To `CCc1nn(CC(=O)Nc2ccc(C)c(F)c2)c(=O)c2cc3cc(C)ccc3n12` belongs 109% (inactive); to `Cc1cn2c(=O)cc(COC(=O)c3ccc(NC(=O)c4ccc(F)cc4)cc3)nc2s1`, 70% (inactive); to `O=C(CS(=O)(=O)c1cccc2nsnc12)Nc1cc(F)ccc1F`, 97% (inactive).
Take `O=C(NCCc1ccc(Cl)cc1)c1ccc2nc(CCc3ccccc3)oc2c1`: the survival was 59% (inactive).
As for `COc1ccc(-c2cc(C(F)(F)F)n3nc(C(=O)NCC45CC6CC(CC(C6)C4)C5)cc3n2)cc1`, the survival was 62% (inactive).
To `Cc1ccc2nc(-c3ccccn3)c(Nc3ccc(F)cc3)n2c1` belongs 16% (active); to `Cc1cc(=O)c2c(o1)CC(C)(C)CC2=O`, 110% (inactive); to `COC(=O)c1ccc(Cl)cc1NC(=O)NC(C)c1c(-n2cccc2)sc(C)c1C` (centres undefined), 12% (active).
The same measure for `CC1CCc2nc3ncn(Cc4cccc(F)c4)c(=O)c3cc2C1` (centres undefined): 66% (inactive).
Regarding `CC(C)(C)c1cc(-c2ccccc2)n[nH]1`, the survival was 132% (inactive).
To `CCN1CCC(N(Cc2cccc(OC)c2)C(=O)Nc2ccc(C)cc2Cl)CC1` belongs 53% (inactive).
Regarding `Cc1ccccc1Nc1c(-c2ccc(Cl)cc2)nc2c(C)cccn12`, the survival was 73% (inactive).
